Bioassay records: PubChem BioAssay, National Center for Advancing Translational Sciences (NCATS)
The list is not random: actives were taken first. Their share in the collection is about 3.1%.
Tb PFK inh: qHTS Assay to Find Inhibitors of T. brucei phosphofructokinase | AID 485367, 2010 | ATP-dependent 6-phosphofructokinase (Trypanosoma brucei brucei), O15648 | actives 0.17% (n = 330,000) | Potency, µM (titrated, usually from 57.5 µM), most hits filed as inhibitors | T. brucei PFK, ADP-Glo luminescence; note: nearly all actives have a fitted effect of over 60% in size
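In TEA buffer at pH 8.0 with 5 mM MgCl2, enzyme (1.25 nM) converted F6P (0.5 mM) and ATP (0.1 mM) for 45 min at room temperature. ADP product was read by luciferase luminescence.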
Pin1 inhibitor: qHTS Assay to Find Inhibitors of Pin1 | AID 504891, 2011 | Potency, µM (doses to about 115 µM), usual class: inhibitors | Pin1 FP peptide displacement, HiFluor488, 10 min | actives 0.009% (n = 390,000); active = well fitted inhibition curve with a large enough effect in the polarisation, with a control signal flat, not every such curve was filed as active; inconclusive = small, poorly fitted or top-dose-only effect, or effect the other way, or a change in a side signal; inactive = no such curve, though single readings can be large or run the other way; the % refers to the polarisation
VDR inhibitor: Inhibitors of the vitamin D receptor (VDR): qHTS; Vitamin D3 receptor (Homo sapiens), P11473; VDR-SRC2-3 peptide fluorescence polarization, 2 h; Potency, µM, most hits filed as inhibitors; actives 0.93% (n = 400,000); AID 504847, 2011
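Fluorescence polarization assay measuring small-molecule disruption of VDR binding to the coregulator peptide SRC2-3. Compounds were pin-transferred (23 nl) into the reagent mix and incubated 2 h at room temperature before reading.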
PLK1 PBD block: qHTS for Inhibitors of PLK1-PDB (polo-like kinase 1 - polo-box domain): Primary Screen. Plk1 PBD binding of FITC phosphopeptide, fluorescence polarization. Serine/threonine-protein kinase PLK1 (Homo sapiens), P53350. Potency, µM, usual class: inhibitors. AID 720504, 2013. actives 2.8% (n = 360,000); note: series mostly up to about 57 µM; nearly all actives have a fitted effect of over 65% in size
TDP1 inh: qHTS Assay for Inhibitors of Tyrosyl-DNA Phosphodiesterase (TDP1) | Tyrosyl-DNA phosphodiesterase 1 (Homo sapiens), Q9NUW8 | recombinant TDP1, AlphaScreen DNA substrate cleavage | Potency, µM (top dose mostly 130 µM), usual class: inhibitors | actives 0.28% (n = 350,000); note: nearly all actives have a fitted effect of over 40% in size
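Compounds were preincubated with Tdp1 (1 nM final) for 15 min at room temperature before substrate (15 nM final) started a 5 min reaction; beads (10 ug/ml final) were then added for 10 min before AlphaScreen detection.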
ASM inhibitor: Inhibitors of Secretory Acid Sphingomyelinase (S-ASM): qHTS. Sphingomyelin phosphodiesterase (Homo sapiens), P17405. placental ASM, HMU-PC fluorogenic substrate, 60 min. Potency, µM (highest dose often 57.5 µM), actives largely listed as inhibitors. actives 0.006% (n = 340,000)
Target sequence (P17405 47-631 limits assumed): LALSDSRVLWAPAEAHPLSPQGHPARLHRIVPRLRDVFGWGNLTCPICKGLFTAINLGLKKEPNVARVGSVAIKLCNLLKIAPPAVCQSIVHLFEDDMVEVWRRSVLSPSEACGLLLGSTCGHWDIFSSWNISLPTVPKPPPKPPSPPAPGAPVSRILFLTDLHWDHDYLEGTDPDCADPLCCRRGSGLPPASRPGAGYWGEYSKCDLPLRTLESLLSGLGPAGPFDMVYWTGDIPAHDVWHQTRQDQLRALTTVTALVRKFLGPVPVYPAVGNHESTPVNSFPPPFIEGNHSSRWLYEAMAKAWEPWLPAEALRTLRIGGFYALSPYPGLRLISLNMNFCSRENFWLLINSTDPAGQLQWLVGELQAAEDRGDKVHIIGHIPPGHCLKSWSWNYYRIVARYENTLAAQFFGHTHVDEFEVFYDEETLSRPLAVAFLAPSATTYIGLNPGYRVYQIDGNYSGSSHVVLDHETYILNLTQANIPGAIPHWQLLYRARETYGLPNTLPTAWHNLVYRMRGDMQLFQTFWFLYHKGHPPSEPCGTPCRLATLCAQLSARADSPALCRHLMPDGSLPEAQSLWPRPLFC
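qHTS format. ASM enzyme prepared from human placenta hydrolyses the fluorogenic substrate HMU-PC0 (9 uM final) over 60 min at 37 °C after a 10 min compound preincubation.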
VDR inh confirm: qHTS for Inhibitors of the vitamin D receptor (VDR): Hit Validation in Primary Screen. VDR-coactivator inhibition assay, qHTS confirmation. actives 89% (n = 840). Potency, µM, hits mostly inhibitors. shares compounds with VDR inhibitor. AID 602199, 2012
VDR FP fluor: qHTS for Inhibitors of the vitamin D receptor (VDR): Hit Validation using a Fluorescein Assay; shares compounds with VDR inhibitor; VDR-coactivator binding, fluorescein fluorescence polarization; Potency, µM (doses to about 57.1 µM), most hits filed as inhibitors; actives 48% (n = 840); AID 602200, 2012
VDR bla: qHTS for Inhibitors of the vitamin D receptor (VDR): Hit Validation using a Beta-Lactamase Assay; Potency, µM (titrated, usually from 46.1 µM), most hits filed as inhibitors; actives 23% (n = 840); AID 602202, 2012; VDR beta-lactamase reporter cells, FRET ratio; cells co-treated with VDR agonist LG190178; shares compounds with VDR inhibitor
VDR cytotox: qHTS for Inhibitors of the vitamin D receptor (VDR): Hit Validation using a Cytotoxicity Assay; shares compounds with VDR inhibitor; cytotoxicity counter-screen, cell viability, qHTS; Potency, µM (highest dose often 48.3 µM), actives largely listed as cytotoxic; actives 18% (n = 840); AID 602204, 2012; note: nearly all actives have a fitted effect of over 75% in size
Numbers stand for hits; i = inactive; ? = inconclusive; nt = no result shown; ! = a repeat was not active; [ ] = another dose, or the depositor's remark. Unless noted, calls come from the whole dose curve; as a rule, active = well fitted curve in the direction sought with a large enough effect; inconclusive = small, poorly fitted or top-dose-only effect, or another doubt; inactive = no such curve, though single readings can be large; an effect the other way counts as inactive or inconclusive.

SMILES	Tb PFK inh	Pin1 inhibitor	VDR inhibitor	PLK1 PBD block	TDP1 inh	ASM inhibitor	VDR inh confirm	VDR FP fluor	VDR bla	VDR cytotox
CCC(C(=O)OCC(=O)c1c(N)n(CC(C)C)c(=O)n(C)c1=O)c1ccccc1 (stereo not drawn)	i	i	i	i	nt	i	nt	nt	nt	nt
O=C1Nc2ccccc2/C1=C\C(=O)c1ccccc1	i	i	?	18.9µM	nt	i	8.91	3.55µM	?	?
O=[N+]([O-])c1c(NCCCO)cc(Sc2ccc(Cl)cc2)c2nonc12	i	i	?	2.4µM	i	i	6.3	7.1µM	23µM	?
Cc1cccc2c1c1ccc3c(c1n2C)C(=O)C=CC3=O	i	?	22µM	?	i	i	9.5	13µM	7.3µM	8.9µM
Oc1ccccc1C(Nc1nccs1)c1ccc2cccnc2c1O (stereo not drawn)	i	i	i	?	i	i	nt	nt	nt	nt
CCC(C)(C)c1nnc(NC(=O)C2CCN(C(=O)c3ccco3)CC2)s1	?	i	50.1µM	2.38µM	nt	i	6.7	?	i	i
CC(=O)Nc1ccc(S(=O)(=O)N2CCN(S(=O)(=O)c3ccc4c(c3)OCCO4)CC2)cc1	nt	i	nt	nt	i	nt	nt	nt	nt	nt
Cc1ccc(C)c(NC(=O)CSc2nc(C)cc(C)c2C#N)c1	i	i	i	i	i	i	nt	nt	nt	nt
COc1cc(/C=C2/C(=O)CNC2=O)ccc1O	?	i	i	i	i	i	nt	nt	nt	nt
O=C(NC1(O)C(=O)c2ccccc2C1=O)c1ccccc1	i	i	?	i	i	i	1	1µM	i	i
COC(=O)/C=c1/sc2nc3ccccc3n2c1=O	i	i	?	2.7µM	i	i	3.2	2.8µM	i	i
CCOC(=O)C1=C(C)N[C@@]2(O)c3ccccc3C(=O)[C@@]12O	i	i	i	i	i	i	nt	nt	nt	nt
O=S(=O)(NCCc1csc2nc(-c3ccc(Cl)cc3)nn12)c1cccs1	nt	i	i	nt	i	nt	nt	nt	nt	nt
O=C(NC1(O)C(=O)c2ccccc2C1=O)c1c(Cl)cccc1Cl	i	i	?	i	i	i	4	4µM	i	i
Cc1c(C(=O)O)c(O)cc2c1C(=O)c1c(O)c([C@@H]3O[C@H](CO)[C@@H](O)[C@H](O)[C@H]3O)c(O)c(O)c1C2=O	i	?	i	i	i	i	nt	nt	nt	nt
N#CC1=C(S)N(c2ccc(F)cc2)C(c2cccs2)NC1=O (stereo not drawn)	i	i	?	i	i	i	nt	nt	nt	nt
CC(C)c1ccc(/C=c2\sc3nc(-c4ccncc4)nn3c2=O)cc1	i[0.46 µM]	i	22µM	i	i	i	2.7	?	i	i
CC1(C)CC(=O)C(C(c2ccc(Br)cc2)C2C(=O)CC(C)(C)CC2=O)C(=O)C1	i	i	25µM	19µM	nt	i	30	18µM	i	i
CCc1ccc(OCC(=O)OCC(=O)c2ccc3c(c2)NC(=O)CO3)cc1	i	i	i	i	i	i	nt	nt	nt	nt
